Experimental data published in PubChem BioAssay (NCI).
The panel holds about 79,000 compounds, 15% with a hit somewhere; the sample as a whole holds those more often. The source made the active and inactive calls. Cut-off read from the data, not from the text of the source: active = growth inhibition above about 70%; inactive = the rest.

Tests used:
[1] = NCI Yeast Anticancer Drug Screen. Data for the rad52 strain (AID 147);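 note: 0% = growth of vehicle-treated control cultures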; details: S. cerevisiae rad52 mutant growth inhibition, active compounds read high
In short: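 The repair-mutant yeast strain was incubated with compounds, then growth was read and inhibition derived relative to vehicle.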

[2] = NCI Yeast Anticancer Drug Screen. Data for the wt1 strain (AID 149);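 note: 0% = growth of vehicle-treated wt1 cultures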; details: S. cerevisiae wt1 strain (SPY 50644) growth inhibition, active compounds read high
In short: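 wt1 strain grown with compound or vehicle; inhibition taken from the growth difference.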

[3] = NCI Yeast Anticancer Drug Screen. Data for the rad50EPP+ strain (AID 151);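 note: 0% = growth of vehicle-treated control cultures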; details: S. cerevisiae rad50 mutant strain, active compounds read high
In short: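 Vehicle-normalised growth inhibition; rad50EPP+ yeast strain, altered in DNA damage repair, compound-treated.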

[4] = NCI Yeast Anticancer Drug Screen. Data for the mgt1 strain (AID 153); details: S. cerevisiae mgt1 mutant growth inhibition, active compounds read high
In short: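 Vehicle-normalized growth inhibition is determined in mgt1 yeast, a strain selected for a defined alteration in DNA repair or cell cycle control.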

[5] = NCI Yeast Anticancer Drug Screen. Data for the rad50 strain (AID 155);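 note: 0% = growth of vehicle-only cultures of the same strain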; details: S. cerevisiae rad50 strain growth inhibition, active compounds read high
In short: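 DNA repair mutant yeast, compound exposure, growth read-out; inhibition is taken relative to vehicle.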

[6] = NCI Yeast Anticancer Drug Screen. Data for the mec2-1 strain (AID 157); details: S. cerevisiae mec2-1 strain, active compounds read high
In short: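 Mutant yeast (mec2-1) grown with compound; growth inhibition relative to vehicle control reported.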

[7] = NCI Yeast Anticancer Drug Screen. Data for the sgs1 mgt1 strain (AID 161);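 note: 0% = growth of cultures given vehicle only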; details: S. cerevisiae sgs1 mgt1 strain, active compounds read high
In short: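 Percent growth inhibition was derived by comparing compound-exposed mutant yeast with vehicle-exposed cultures. The strain carries alterations in DNA damage repair.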

[8] = NCI Yeast Anticancer Drug Screen. Data for the CLN2oe strain (AID 163);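 note: 0% = growth of vehicle-only control cultures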; details: S. cerevisiae CLN2oe strain, active compounds read high
In short: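 Compounds are applied to yeast harbouring a defined cell-cycle control change; reduced growth compared with vehicle-treated controls gives the value.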

[9] = NCI Yeast Anticancer Drug Screen. Data for the cln2 rad14 strain (AID 165);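 note: 0% = growth equal to vehicle treated cultures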; details: S. cerevisiae cln2 rad14 strain, active compounds read high
In short: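 Readout is yeast growth inhibition versus vehicle-treated controls, using a strain with cln2 and rad14 alterations exposed to compound.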

[10] = NCI Yeast Anticancer Drug Screen. Data for the bub3 strain (AID 167); details: S. cerevisiae bub3 mutant strain, active compounds read high
In short: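 In this screen, a yeast mutant lacking normal mitotic checkpoint function is challenged with compound. Relative growth versus vehicle gives the inhibition value.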

[11] = NCI Yeast Anticancer Drug Screen. Data for the wt2 strain (AID 169);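 note: 0% = growth of vehicle-treated yeast cultures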; details: S. cerevisiae wt2 strain growth inhibition, active compounds read high
In short: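 Against vehicle-treated controls, the growth of yeast exposed to each compound was compared, and the inhibition was recorded.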

[12] = NCI Yeast Anticancer Drug Screen. Data for the mlh1 strain (AID 171);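 note: 0% = growth of vehicle-treated control cultures of the same strain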; details: S. cerevisiae mlh1 strain growth inhibition, active compounds read high
In short: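 Measured: yeast growth. Reference: vehicle-treated controls. Organism: strain with a defined alteration affecting DNA damage repair or cell cycle control, treated with compound.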

[13] = NCI Yeast Anticancer Drug Screen. Data for the sgs1 strain (AID 173);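 note: 0% = growth of vehicle-only control cultures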; details: S. cerevisiae sgs1 mutant, active compounds read high
In short: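 Each compound was added to cultures of the altered yeast strain. Growth was recorded, and inhibition was derived by comparison with vehicle controls.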

[14] = NCI Yeast Anticancer Drug Screen. Data for the mlh1 rad18 strain (AID 175); details: S. cerevisiae mlh1 rad18 strain growth inhibition, active compounds read high
In short: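 Genetically defined yeast (DNA repair-deficient) exposed to compounds; growth inhibition determined relative to vehicle.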

[15] = NCI Yeast Anticancer Drug Screen. Data for the rad18 strain (AID 177); details: S. cerevisiae rad18 mutant growth inhibition, active compounds read high
In short: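 Vehicle-treated cultures served as the baseline for scoring compound-induced growth inhibition in DNA-repair-mutant yeast.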

[16] = NCI Yeast Anticancer Drug Screen. Data for the rad14 strain (AID 159);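 note: 0% = growth of vehicle-treated control cultures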; details: S. cerevisiae rad14 strain growth inhibition, active compounds read high
In short: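 DNA repair-defective yeast, compound-exposed; % growth inhibition derived by comparison with vehicle-treated controls.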

[17] = at 5.0 µM (retest, dose inferred, filed as 0.5)
[18] = at 50.0 µM (retest, dose inferred, filed as 5.0)

Measured: growth inhibition

O=[n+]1c2ccccc2n([O-])c2cc(Br)ccc21
active: [1]; at 1.2 µM 94% | [1]; at 3.7 µM 98% | [1]; at 11.0 µM 98% | [1]; at 33.0 µM 98% | [1]; at 100.0 µM 98% | [2]; at 11.0 µM 82% | [2]; at 33.0 µM 99% | [2]; at 100.0 µM 98% | [3]; at 1.2 µM 96% | [3]; at 3.7 µM 98% | [3]; at 11.0 µM 99% | [3]; at 33.0 µM 99% | [3]; at 100.0 µM 97% | [4]; at 33.0 µM 99% | [4]; at 100.0 µM 98% | [5]; at 1.2 µM 86% | [5]; at 3.7 µM 97% | [5]; [17] 96% | [5]; at 11.0 µM 98% | [5]; at 33.0 µM 99% | [5]; [18] 98% | [5]; at 50.0 µM 99.2% | [5]; at 100.0 µM 97% | [6]; [17] 85% | [6]; at 11.0 µM 92% | [6]; at 33.0 µM 99% | [6]; [18] 99% | [6]; at 50.0 µM 99.3% | [6]; at 100.0 µM 98% | [7]; [18] 99% | [7]; at 50.0 µM 99.2% | [8]; at 33.0 µM 99% | [8]; at 100.0 µM 98% | [9]; [18] 99% | [9]; at 50.0 µM 94.6% | [10]; at 11.0 µM 96% | [10]; at 33.0 µM 99% | [10]; [18] 99% | [10]; at 50.0 µM 99.4% | [10]; at 100.0 µM 99% | [11]; at 11.0 µM 99% | [11]; at 33.0 µM 100% | [11]; at 100.0 µM 98% | [12]; at 33.0 µM 99% | [12]; at 100.0 µM 98% | [13]; at 11.0 µM 97% | [13]; at 33.0 µM 99% | [13]; at 100.0 µM 98% | [14]; [17] 87% | [14]; [18] 98% | [14]; at 50.0 µM 99.2% | [15]; at 1.2 µM 84% | [15]; at 3.7 µM 92% | [15]; at 11.0 µM 98% | [15]; at 33.0 µM 99% | [15]; at 100.0 µM 98%
inactive: [2]; at 1.2 µM 7% | [2]; at 3.7 µM 43% | [4]; at 1.2 µM 5% | [4]; at 3.7 µM 5% | [4]; at 11.0 µM 51% | [6]; at 1.2 µM 18% | [6]; at 3.7 µM 52% | [7]; [17] 66% | [8]; at 1.2 µM 6% | [8]; at 3.7 µM 9% | [8]; at 11.0 µM 38% | [9]; [17] 19% | [10]; at 1.2 µM 42% | [10]; at 3.7 µM 63% | [10]; [17] 63% | [11]; at 1.2 µM 47% | [11]; at 3.7 µM 69% | [12]; at 1.2 µM -3% | [12]; at 3.7 µM 19% | [12]; at 11.0 µM 61% | [13]; at 1.2 µM 34% | [13]; at 3.7 µM 39%

CC(=O)OC1CCC2(C)C(=CC(C3C=C4CC(OC(C)=O)CCC4(C)C4=C3C3CC5OC6(CCC(C)CO6)C(C)C5C3(C)CC4)C3=C2CCC2(C)C3CC3OC4(CCC(C)CO4)C(C)C32)C1 (stereo not given)
active: [1]; at 100.0 µM 88% | [3]; at 100.0 µM 76% | [4]; at 100.0 µM 83% | [6]; at 100.0 µM 75% | [16]; at 100.0 µM 84% | [10]; at 50.0 µM 74.2% | [11]; at 100.0 µM 93% | [13]; at 100.0 µM 72% | [14]; [18] 88% | [14]; at 50.0 µM 82.5%
inactive: [1]; at 1.2 µM 0% | [1]; at 3.7 µM 3% | [1]; at 11.0 µM 7% | [1]; at 33.0 µM 20% | [2]; at 1.2 µM 1% | [2]; at 3.7 µM -1% | [2]; at 11.0 µM 0% | [2]; at 33.0 µM 9% | [2]; at 100.0 µM 11% | [3]; at 1.2 µM 1% | [3]; at 3.7 µM 2% | [3]; at 11.0 µM 25% | [3]; at 33.0 µM 65% | [4]; at 1.2 µM 1% | [4]; at 3.7 µM -3% | [4]; at 11.0 µM -2% | [4]; at 33.0 µM 24% | [6]; at 1.2 µM -2% | [6]; at 3.7 µM 0% | [6]; [17] -12% | [6]; at 11.0 µM 1% | [6]; at 33.0 µM 9% | [6]; [18] 33% | [6]; at 50.0 µM 45% | [16]; at 1.2 µM 1% | [16]; at 3.7 µM 0% | [16]; at 11.0 µM 4% | [16]; at 33.0 µM 13% | [8]; at 1.2 µM -3% | [8]; at 3.7 µM -8% | [8]; at 11.0 µM -8% | [8]; at 33.0 µM -7% | [8]; at 100.0 µM 53% | [9]; [17] 37% | [9]; [18] 60% | [9]; at 50.0 µM -4.25% | [10]; at 1.2 µM 0% | [10]; at 3.7 µM -1% | [10]; [17] -2% | [10]; at 11.0 µM -3% | [10]; at 33.0 µM 2% | [10]; [18] 69% | [10]; at 100.0 µM 61% | [11]; at 1.2 µM -2% | [11]; at 3.7 µM -3% | [11]; at 11.0 µM -1% | [11]; at 33.0 µM 25% | [12]; at 1.2 µM -1% | [12]; at 3.7 µM 0% | [12]; at 11.0 µM 0% | [12]; at 33.0 µM 12% | [12]; at 100.0 µM 69% | [13]; at 1.2 µM -4% | [13]; at 3.7 µM -5% | [13]; at 11.0 µM 3% | [13]; at 33.0 µM 25% | [14]; [17] -28% | [15]; at 1.2 µM -1% | [15]; at 3.7 µM -3% | [15]; at 11.0 µM -3% | [15]; at 33.0 µM 8% | [15]; at 100.0 µM 51%
